For some of these results: Entries with a potency or affinity are not part of this list.

What all share (set-up): scale not given: direction of the effect not stated beside the values
Assay [1] has as its target Protein translocase subunit SecA (Escherichia coli (strain K12)) (UniProt P10408). The assay is described as follows: Assay to Identify E. coli SecA ATPase Inhibitors. As to conditions: 30 µM. It counts as functional.
The target in assay [2] is T1, Ubiquitin-activating enzyme e1, putative (Leishmania donovani (strain BPK282A1)) (UniProt E9BSI1).
T1 sequence (whole entry): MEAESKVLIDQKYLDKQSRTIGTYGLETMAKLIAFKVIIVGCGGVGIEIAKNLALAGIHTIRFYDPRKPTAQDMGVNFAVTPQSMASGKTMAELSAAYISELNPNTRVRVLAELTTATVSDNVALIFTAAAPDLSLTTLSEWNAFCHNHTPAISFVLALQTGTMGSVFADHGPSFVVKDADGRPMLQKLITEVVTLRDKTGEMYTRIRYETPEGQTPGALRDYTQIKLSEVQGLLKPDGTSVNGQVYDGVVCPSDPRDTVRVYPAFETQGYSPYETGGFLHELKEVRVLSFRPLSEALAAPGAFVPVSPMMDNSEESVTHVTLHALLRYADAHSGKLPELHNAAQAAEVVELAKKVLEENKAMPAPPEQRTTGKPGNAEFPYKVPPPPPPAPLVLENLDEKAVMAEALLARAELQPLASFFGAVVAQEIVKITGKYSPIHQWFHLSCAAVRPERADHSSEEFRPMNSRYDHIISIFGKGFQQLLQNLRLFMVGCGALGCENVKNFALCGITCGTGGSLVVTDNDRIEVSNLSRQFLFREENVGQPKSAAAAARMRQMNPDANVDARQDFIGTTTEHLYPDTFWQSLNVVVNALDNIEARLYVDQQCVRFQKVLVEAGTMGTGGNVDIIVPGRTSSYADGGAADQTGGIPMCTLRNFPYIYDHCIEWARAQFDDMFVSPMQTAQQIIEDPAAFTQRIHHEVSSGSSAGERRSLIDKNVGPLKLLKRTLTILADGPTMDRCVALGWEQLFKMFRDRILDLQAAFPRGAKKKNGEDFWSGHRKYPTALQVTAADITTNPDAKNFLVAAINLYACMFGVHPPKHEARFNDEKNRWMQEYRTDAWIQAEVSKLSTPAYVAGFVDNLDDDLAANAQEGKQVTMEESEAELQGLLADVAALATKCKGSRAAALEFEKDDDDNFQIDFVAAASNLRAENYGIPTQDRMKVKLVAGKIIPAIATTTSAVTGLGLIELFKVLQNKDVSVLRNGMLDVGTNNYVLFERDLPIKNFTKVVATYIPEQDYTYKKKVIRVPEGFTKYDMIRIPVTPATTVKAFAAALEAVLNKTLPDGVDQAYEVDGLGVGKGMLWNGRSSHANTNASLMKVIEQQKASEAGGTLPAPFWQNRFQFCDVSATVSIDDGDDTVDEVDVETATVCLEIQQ
As to the kind of experiment: Leishmania donovani Ubiquitin Activating Enzyme (LdE1). Format: functional. The settings on record: 30 µM.

Assay [3] has as its target AMP-activated protein kinase, AMPK (Homo sapiens) (UniProt P54646+O43741+P54619+Q9UGJ0+Q9Y478+Q13131+Q9UGI9). As to the kind of experiment: AMP-dependent Kinase enzyme assay. An in vitro enzyme assay that detects ADP turnover that is directly proportional to AMPK activity. This uses naive AMPK that is activated during the assay with MK-8722. Format: functional. As to conditions: 30 µM.

The target in assay [4] is Sialic acid-binding Ig-like lectin 9 (Homo sapiens) (UniProt Q9Y336). As to the kind of experiment: Hs-Siglec9 ALPHAscreen SOP 20170721. As to conditions: 10 µM.
Sialic acid-binding Ig-like lectin 9 (Homo sapiens), sequence (Q9Y336 whole entry): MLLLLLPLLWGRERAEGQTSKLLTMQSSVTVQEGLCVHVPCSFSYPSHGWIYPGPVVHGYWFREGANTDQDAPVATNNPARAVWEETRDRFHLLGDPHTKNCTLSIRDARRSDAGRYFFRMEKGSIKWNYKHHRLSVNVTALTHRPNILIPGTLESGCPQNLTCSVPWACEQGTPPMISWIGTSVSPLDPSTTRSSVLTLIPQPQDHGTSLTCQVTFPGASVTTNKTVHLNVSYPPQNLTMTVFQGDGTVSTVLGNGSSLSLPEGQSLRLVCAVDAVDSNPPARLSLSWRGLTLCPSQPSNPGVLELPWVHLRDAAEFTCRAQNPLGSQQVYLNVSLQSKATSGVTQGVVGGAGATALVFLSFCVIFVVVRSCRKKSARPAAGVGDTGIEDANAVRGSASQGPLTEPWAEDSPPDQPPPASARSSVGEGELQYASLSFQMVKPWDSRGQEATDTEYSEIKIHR
For assay [5], the system named is Trypanosoma cruzi. The assay is described as follows: Trypanosoma cruzi phosphomannomutase and mannose-1-phosphate guanylyltransferase assay. As to conditions: 10 µM. Format: functional.
In assay [6] the target is T2, Arginase-2, mitochondrial (Homo sapiens) (UniProt P78540).
T2 sequence (whole entry): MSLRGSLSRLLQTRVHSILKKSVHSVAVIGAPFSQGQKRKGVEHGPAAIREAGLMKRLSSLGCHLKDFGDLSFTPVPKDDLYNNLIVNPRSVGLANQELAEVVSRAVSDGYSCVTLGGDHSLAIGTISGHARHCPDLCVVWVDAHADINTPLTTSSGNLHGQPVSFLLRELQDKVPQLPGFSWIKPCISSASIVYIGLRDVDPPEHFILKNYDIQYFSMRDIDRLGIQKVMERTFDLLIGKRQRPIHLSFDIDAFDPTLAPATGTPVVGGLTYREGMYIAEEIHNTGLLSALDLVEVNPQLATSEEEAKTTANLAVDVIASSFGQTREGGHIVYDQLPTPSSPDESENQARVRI
As to the kind of experiment: in vitro enzyme assay to detect the production of urea directly proportional to the activity of Arginase II. Also: in the data most compounds retested in dose-response had high values. Format: functional. As to conditions: 33.3 µM.

In assay [7] the target is T3, Proteasome subunit beta (Trypanosoma cruzi) (UniProt O96673).
T3 sequence (whole entry): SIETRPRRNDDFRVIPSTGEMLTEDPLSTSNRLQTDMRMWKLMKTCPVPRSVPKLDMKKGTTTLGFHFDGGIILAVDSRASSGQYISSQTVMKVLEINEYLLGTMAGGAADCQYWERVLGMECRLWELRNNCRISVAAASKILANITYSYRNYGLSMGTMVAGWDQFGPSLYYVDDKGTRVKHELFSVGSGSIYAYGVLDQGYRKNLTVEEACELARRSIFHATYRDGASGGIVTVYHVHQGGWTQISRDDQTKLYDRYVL
As to the kind of experiment: Trypanosoma cruzi proteasome chymotrypsin-like activity (TcProtChymo) assay. Also: in the data most compounds retested in dose-response had high values. It counts as functional. As to conditions: 9.37 µM.

For assay [8], the species on record is Homo sapiens. As to the kind of experiment: To identify inhibition of the IFN signalling (Jak-Stat) pathway via expression of an eGFP reporter gene under the control of an IFN-stimulated response element (ISRE) containing MxA promoter. Format: functional. As to conditions: 30 µM.
For assay [9], the target named is T4, Tyrosyl-tRNA synthetase, putative (Trypanosoma cruzi (strain CL Brener)) (UniProt Q4DSP6).
T4 sequence (whole entry): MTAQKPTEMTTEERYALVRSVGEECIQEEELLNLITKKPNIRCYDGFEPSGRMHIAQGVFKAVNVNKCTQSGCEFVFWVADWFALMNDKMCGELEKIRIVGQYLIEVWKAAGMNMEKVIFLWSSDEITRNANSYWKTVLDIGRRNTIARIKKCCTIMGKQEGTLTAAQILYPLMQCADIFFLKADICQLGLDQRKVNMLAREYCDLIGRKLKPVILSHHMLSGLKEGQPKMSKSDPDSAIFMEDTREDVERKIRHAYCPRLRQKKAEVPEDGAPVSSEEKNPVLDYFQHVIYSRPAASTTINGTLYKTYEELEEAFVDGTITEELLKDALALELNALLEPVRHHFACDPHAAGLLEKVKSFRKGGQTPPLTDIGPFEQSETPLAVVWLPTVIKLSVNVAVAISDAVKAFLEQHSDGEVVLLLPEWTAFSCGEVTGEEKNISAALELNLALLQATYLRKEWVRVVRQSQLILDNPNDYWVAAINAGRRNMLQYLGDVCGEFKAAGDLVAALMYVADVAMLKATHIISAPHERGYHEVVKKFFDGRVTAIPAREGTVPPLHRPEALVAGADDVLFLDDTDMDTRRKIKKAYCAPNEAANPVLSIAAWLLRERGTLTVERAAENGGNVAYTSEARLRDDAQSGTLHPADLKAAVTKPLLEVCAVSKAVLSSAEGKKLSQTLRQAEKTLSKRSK
The assay is described as follows: Trypanosoma cruzi tyrosyl tRNA synthetase (TcYRS) _High Tyrosine SOP. Also: in the data most compounds retested in dose-response had high values. It counts as functional. As to conditions: 30 µM.

For assay [10], the target named is T4, Tyrosyl-tRNA synthetase, putative (Trypanosoma cruzi (strain CL Brener)). The assay is described as follows: Trypanosoma cruzi tyrosyl tRNA synthetase (TcYRS) SOP. As to conditions: 30 µM. It counts as functional.
For assay [11], the target named is Chromo domain-containing protein 1 (Saccharomyces cerevisiae (strain ATCC 204508 / S288c) (Baker's yeast)) (UniProt P32657). As to the kind of experiment: ScCHD-1 Enzyme Inhibition Assay. Also: in the data most compounds retested in dose-response had high values. Format: functional. As to conditions: 30 µM.
Chromo domain-containing protein 1 (Saccharomyces cerevisiae (strain ATCC 204508 / S288c) (Baker's yeast)), sequence (P32657 whole entry, the tested form may be a part): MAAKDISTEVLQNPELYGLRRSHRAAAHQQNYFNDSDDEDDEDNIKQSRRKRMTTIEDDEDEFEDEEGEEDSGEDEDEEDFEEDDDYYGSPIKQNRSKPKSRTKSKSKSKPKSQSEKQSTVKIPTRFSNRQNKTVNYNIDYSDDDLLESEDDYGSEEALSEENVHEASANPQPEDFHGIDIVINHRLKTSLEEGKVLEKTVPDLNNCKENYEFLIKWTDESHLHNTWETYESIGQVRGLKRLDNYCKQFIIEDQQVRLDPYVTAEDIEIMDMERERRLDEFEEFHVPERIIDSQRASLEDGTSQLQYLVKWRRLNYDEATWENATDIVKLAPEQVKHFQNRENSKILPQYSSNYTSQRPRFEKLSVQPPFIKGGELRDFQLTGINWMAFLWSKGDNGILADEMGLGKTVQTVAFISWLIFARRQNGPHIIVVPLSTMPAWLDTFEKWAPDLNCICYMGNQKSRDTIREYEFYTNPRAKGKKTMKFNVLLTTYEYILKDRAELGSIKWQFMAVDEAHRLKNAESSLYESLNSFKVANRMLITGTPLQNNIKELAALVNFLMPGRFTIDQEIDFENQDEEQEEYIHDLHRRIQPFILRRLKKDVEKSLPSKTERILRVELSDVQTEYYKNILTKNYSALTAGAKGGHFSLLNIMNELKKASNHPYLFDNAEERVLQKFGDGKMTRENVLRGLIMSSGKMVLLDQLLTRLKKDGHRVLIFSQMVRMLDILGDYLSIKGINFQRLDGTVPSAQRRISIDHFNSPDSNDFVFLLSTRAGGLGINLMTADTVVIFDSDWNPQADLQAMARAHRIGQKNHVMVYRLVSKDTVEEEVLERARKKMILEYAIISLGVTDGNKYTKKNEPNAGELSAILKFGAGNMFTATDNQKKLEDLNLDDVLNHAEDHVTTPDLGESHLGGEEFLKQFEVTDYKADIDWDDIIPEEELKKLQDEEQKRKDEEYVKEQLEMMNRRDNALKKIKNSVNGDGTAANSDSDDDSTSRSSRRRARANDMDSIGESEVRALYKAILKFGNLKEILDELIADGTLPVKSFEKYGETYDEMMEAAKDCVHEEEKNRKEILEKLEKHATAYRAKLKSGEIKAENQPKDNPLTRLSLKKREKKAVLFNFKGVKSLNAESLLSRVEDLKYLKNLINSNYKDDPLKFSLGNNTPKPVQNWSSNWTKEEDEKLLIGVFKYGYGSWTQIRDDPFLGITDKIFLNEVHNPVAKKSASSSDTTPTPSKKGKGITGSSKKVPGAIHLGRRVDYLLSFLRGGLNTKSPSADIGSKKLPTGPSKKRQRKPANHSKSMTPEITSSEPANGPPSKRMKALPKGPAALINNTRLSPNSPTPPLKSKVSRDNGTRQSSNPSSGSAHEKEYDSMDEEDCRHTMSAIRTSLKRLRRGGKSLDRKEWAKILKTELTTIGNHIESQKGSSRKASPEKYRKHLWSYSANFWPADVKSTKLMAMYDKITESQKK

Protein translocase subunit SecA (Escherichia coli (strain K12)), sequence (P10408 whole entry): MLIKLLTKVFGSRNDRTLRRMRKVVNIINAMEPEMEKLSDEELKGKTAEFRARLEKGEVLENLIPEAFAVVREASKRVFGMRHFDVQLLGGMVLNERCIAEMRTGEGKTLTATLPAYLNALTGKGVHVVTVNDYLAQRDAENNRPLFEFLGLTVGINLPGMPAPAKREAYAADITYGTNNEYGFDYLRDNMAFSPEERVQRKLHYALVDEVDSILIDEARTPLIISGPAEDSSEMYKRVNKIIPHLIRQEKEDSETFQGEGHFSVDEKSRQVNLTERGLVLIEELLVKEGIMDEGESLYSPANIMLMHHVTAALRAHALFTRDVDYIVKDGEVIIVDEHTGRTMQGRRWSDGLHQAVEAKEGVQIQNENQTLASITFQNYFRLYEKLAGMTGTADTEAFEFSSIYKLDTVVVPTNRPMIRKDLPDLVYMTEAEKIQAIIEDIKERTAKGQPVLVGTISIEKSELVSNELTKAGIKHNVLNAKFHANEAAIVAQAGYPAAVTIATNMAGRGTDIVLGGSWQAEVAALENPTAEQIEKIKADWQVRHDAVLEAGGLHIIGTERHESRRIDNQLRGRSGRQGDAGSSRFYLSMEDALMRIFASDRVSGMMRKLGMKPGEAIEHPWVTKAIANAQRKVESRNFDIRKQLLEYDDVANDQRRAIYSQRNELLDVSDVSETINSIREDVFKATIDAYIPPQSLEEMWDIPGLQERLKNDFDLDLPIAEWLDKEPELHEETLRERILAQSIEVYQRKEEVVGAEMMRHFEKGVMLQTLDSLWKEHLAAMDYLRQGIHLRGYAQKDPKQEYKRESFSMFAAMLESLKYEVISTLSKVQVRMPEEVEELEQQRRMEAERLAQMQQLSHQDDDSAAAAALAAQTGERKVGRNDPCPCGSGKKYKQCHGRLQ

Consider `Cn1cc(CCNC(=O)CCc2ccc3c(c2)OCO3)cn1`, for which the Percent Effect in assay [1] was -0.341%; in assay [2], 16.2%; in [3] it was 0.891%; in [4], 13.4%; in [5], -9.75%; in assay [6], 3.88%. For the same compound, the Percent Effect was 13.3% in assay [7]; 8.13% in assay [8]; 1.98% in assay [9]; 13.4% in assay [10]; -6.68% in assay [11].

On to `Cc1cnn(CCNCc2ccc(OCc3csc(C)n3)cc2)c1`, for which the Percent Effect in [1] is -7.35%; in [2], 0%; in assay [3] it was -1.8%; in assay [4], 8.64%; in assay [5], 10.2%; in assay [6] it was -1.04%. For the same compound, the Percent Effect in assay [7] is 8.54%; in assay [8], 11.2%; in assay [9], 3.83%; in [10], 11.1%; in [11] it was -5.91%.

As to `CN(Cc1ccco1)[C@@H]1CN(C(=O)c2ccnnc2)[C@@H]2CCCO[C@H]12`, the Percent Effect in assay [1] is -2.54%; in assay [2], 2.74%; in [3], -7.68%; in [4], 19.2%; in assay [5] it was 7.74%; in assay [6], -2.4%. The Percent Effect in assay [7] was 13.4%; in [8], -41.3%; in [9], 3.12%; in assay [10], 13.6%; in assay [11] it was -1.74%.

`CCC1=N[C@@]2(CC[C@@H]3CN(C(=O)NCC(C)C)C[C@@H]32)C(=O)N1CC(C)C`: the Percent Effect in assay [1] is -3.96%; in assay [2], 8%; in assay [3], 0.0094%; in assay [4], 5.84%; in assay [5], 4.25%; in assay [6] it was -55%. Further, the Percent Effect in assay [7] was 12.8%; in [8] it was 2.46%; in assay [9], 8.33%; in assay [10] it was 10%; in assay [11], -6.18%.

As to `Cc1nn(C)c(N2CCOCC2)c1CNC1CCc2ccccc2C1` (stereo not drawn), the Percent Effect in assay [1] is -2.57%; in assay [2], 15.2%; in assay [3], -15%; in assay [4], 9.25%; in [5] it was 3.12%; in assay [6] it was -2.28%. Besides, the Percent Effect in assay [7] was -2.87%; in assay [8] it was 8.26%; in [9] it was 9.36%; in assay [10] it was 16.5%; in assay [11] it was -4.44%.

As to `CC(=O)N1CCC(c2nccnc2Oc2ccccc2)CC1`, the Percent Effect was -6.13% in assay [1]; 4.05% in assay [2]; 4.17% in assay [3]; -0.964% in [4]; -6.32% in assay [5]; -3.02% in assay [6]. Further, the Percent Effect is 4.06% in assay [7]; 13.5% in assay [8]; 2.15% in assay [9]; 1.3% in [10]; 11.4% in assay [11].

Regarding `CNS(=O)(=O)c1cccc(C(C)NCc2ccccc2)c1` (stereo not drawn), the Percent Effect was -0.281% in assay [1]; -2.7% in assay [2]; 1.68% in [3]; -2.19% in assay [4]; -5.08% in assay [5]; 1.67% in assay [6]. Also, the Percent Effect in [7] was 3.63%; in assay [8], -5.59%; in [9], 2.97%; in [10], 1.22%; in assay [11], -1.16%.

Consider `Cc1c[nH]c(CN(C)c2nc(C3CCCC3)nc3c2cnn3C)n1`, for which the Percent Effect in [1] was -3.47%; in [2], 1.39%; in assay [3], 3.98%; in assay [4], -7.75%; in assay [5], -3.01%; in assay [6] it was 2.21%. For the same compound, the Percent Effect in assay [7] was 3.68%; in assay [8] it was -3.43%; in [9], 0%; in [10] it was 2.56%; in assay [11], -2.96%.

Source of the values: ChEMBL document CHEMBL3988442, “University of Dundee, Small-Polar-MMV Screening Library” (2021).
